# According to article PMC6451091, “NextPBM: a platform to study cell-specific transcription factor binding and cooperativity”:
# Whole data set: some 3,700 sequences, median “z-score” near 4, cut for the highest 2% near 8.4. The full list was thinned out, with the highest values kept by preference.
# What was measured:
# PU.1 (IVT) [1] = target: PU.1 (IVT) (UniProt P17947 1-270); test: protein-binding microarray (PBM); 20 mM HEPES pH 7.9, 100 mM NaCl, 1 mM DTT, 0.2 mg/mL BSA, 0.02% Triton X-100, 2% milk, 0.4 mg/mL salmon testes DNA; 1 h; temperature not stated; high values mean tight binding; conditions: dsDNA, one strand shown
# In short: (§1)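 Untagged full-length PU.1 was produced by coupled human in vitro transcription/translation and incubated for 1 h on custom double-stranded DNA microarrays in HEPES pH 7.9 containing 100 mM NaCl, 2% milk and salmon testes DNA. Each array carried 20-bp genomic sites and single-nucleotide variants, with 10 probes per site (5 per orientation). Bound protein was detected with anti-PU.1 followed by a fluorescent secondary antibody. Binding values are z-scores calculated from scanned fluorescence after linear-regression normalisation.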
# PU.1 (IVT) [2] = target: PU.1 (IVT) (UniProt P17947 1-270); test: as above; conditions: dsDNA, one strand shown; remark: listed apart in the source
# In short: as §1
Sequence,binding signal (PU.1 (IVT) [1]) [z-score],binding signal (PU.1 (IVT) [2]) [z-score]
GCCTAGCACGCTTTAGGGAACTACTGTGGGTGCTAGGTCTTGATTCGCTTGACGCTGCTG,3.58,–
GCCTAGCACCCTAAAGGGAAGTGTAAATAGTGCTAGGTCTTGATTCGCTTGACGCTGCTG,3.27,–
GCCTAGCACCAAATCAGGAACTGATGCGGGTGCTAGGTCTTGATTCGCTTGACGCTGCTG,3.39,–
GCCTAGCACTTTTATCAGGAAATGACTGGGTGCTAGGTCTTGATTCGCTTGACGCTGCTG,0.896,–
GCCTAGCACTCAGGAGGGAAGTGAAGAAAGTGCTAGGTCTTGATTCGCTTGACGCTGCTG,–,2.65
GCCTAGCACAGATTGTGGAAGTACTGTGAGTGCTAGGTCTTGATTCGCTTGACGCTGCTG,–,2.73
GCCTAGCACAGAATAGGGAAGTGAGAAATGTGCTAGGTCTTGATTCGCTTGACGCTGCTG,–,6.39
GCCTAGCACCAGAAAAGGAAGTGGGGGTGGTGCTAGGTCTTGATTCGCTTGACGCTGCTG,3.51,–
GCCTAGCACCTGGGAGGGAACTGAAACTCGTGCTAGGTCTTGATTCGCTTGACGCTGCTG,0.859,–
GCCTAGCACTGGAAGAGGAAGTGGCACTGGTGCTAGGTCTTGATTCGCTTGACGCTGCTG,5.78,–
GCCTAGCACCTTTTAAGGAAGTGCTCACTGTGCTAGGTCTTGATTCGCTTGACGCTGCTG,4.92,–
GCCTAGCACGAAGTAGGGAAGTGAAAGAGGTGCTAGGTCTTGATTCGCTTGACGCTGCTG,3.36,–
GCCTAGCACGAAAAGAGGAAGAGTCTTAGGTGCTAGGTCTTGATTCGCTTGACGCTGCTG,5,–
GCCTAGCACGAAAAGAGGAAGTTGGACATGTGCTAGGTCTTGATTCGCTTGACGCTGCTG,–,8.75
GCCTAGCACGAAAAAAGGAAGTAGTATAAGTGCTAGGTCTTGATTCGCTTGACGCTGCTG,–,6.96
GCCTAGCACGAAAAGAGGAAATGGGGAGTGTGCTAGGTCTTGATTCGCTTGACGCTGCTG,5.14,–
GCCTAGCACGAAAAGAGGAAGTAGGATAAGTGCTAGGTCTTGATTCGCTTGACGCTGCTG,–,8.46
GCCTAGCACGAAAAGAGGAAGTGAGAAACGTGCTAGGTCTTGATTCGCTTGACGCTGCTG,–,8.29
GCCTAGCACGAAAAGAGGAAGTTGGGGAAGTGCTAGGTCTTGATTCGCTTGACGCTGCTG,–,8.94
GCCTAGCACGAAAAGAGGAAGTTGCTTACGTGCTAGGTCTTGATTCGCTTGACGCTGCTG,–,9.03
GCCTAGCACGAAAAGGGGAAGTTGGGTTGGTGCTAGGTCTTGATTCGCTTGACGCTGCTG,–,8.21
GCCTAGCACGAAAAGAGGAAGCCCATGTGGTGCTAGGTCTTGATTCGCTTGACGCTGCTG,–,5.2

Sequence,binding signal (PU.1 (IVT) [1]) [z-score],binding signal (PU.1 (IVT) [2]) [z-score]
GCCTAGCACGAAAAGAGGAAGTCTTGCATGTGCTAGGTCTTGATTCGCTTGACGCTGCTG,–,8.22
GCCTAGCACAAAAAAAGGAAGTGAAAGTAGTGCTAGGTCTTGATTCGCTTGACGCTGCTG,–,6.78
GCCTAGCACGGTGGGAGGAAGTGATCGGTGTGCTAGGTCTTGATTCGCTTGACGCTGCTG,3.72,–
GCCTAGCACGAAAAGGGGAAGTGAGGGATGTGCTAGGTCTTGATTCGCTTGACGCTGCTG,–,7.81
GCCTAGCACGAAAAAAGGAAGTTGCACAGGTGCTAGGTCTTGATTCGCTTGACGCTGCTG,–,6.42
GCCTAGCACTGGGAGGAGAAGTGAAACCTGTGCTAGGTCTTGATTCGCTTGACGCTGCTG,–,1.37
GCCTAGCACTGAAAGAGGAATTGCAACCAGTGCTAGGTCTTGATTCGCTTGACGCTGCTG,–,2.04
GCCTAGCACGAAAAGAGGAAGTCTGAAAAGTGCTAGGTCTTGATTCGCTTGACGCTGCTG,–,7.48
GCCTAGCACGAAAAGAGGAAGTTAAAGAAGTGCTAGGTCTTGATTCGCTTGACGCTGCTG,–,8.52
GCCTAGCACGAAAAGAGGAAGTGAAGTTAGTGCTAGGTCTTGATTCGCTTGACGCTGCTG,–,8.28
GCCTAGCACAGTTGGAGGAAGTGGCACTTGTGCTAGGTCTTGATTCGCTTGACGCTGCTG,–,2.78
GCCTAGCACGAAAACAGGAAGTGGGGATGGTGCTAGGTCTTGATTCGCTTGACGCTGCTG,–,7.43
GCCTAGCACCAAAAGAGGAAGTTGGCAAAGTGCTAGGTCTTGATTCGCTTGACGCTGCTG,–,8.72
GCCTAGCACCAAAAGAGGAAGTGGTATCAGTGCTAGGTCTTGATTCGCTTGACGCTGCTG,–,8.24
GCCTAGCACCAAAAGAGGAAGTGGTGAAAGTGCTAGGTCTTGATTCGCTTGACGCTGCTG,–,8.4
GCCTAGCACCAAAAGAGGAAGTCAAGCTGGTGCTAGGTCTTGATTCGCTTGACGCTGCTG,–,7.88
GCCTAGCACCAAAAGAGGAAGTGAAGCTGGTGCTAGGTCTTGATTCGCTTGACGCTGCTG,–,8.37
GCCTAGCACCAAAAGAGGAAGTCAGAGAGGTGCTAGGTCTTGATTCGCTTGACGCTGCTG,–,7.94
GCCTAGCACCAAAAGAGGAACTGCTGCTGGTGCTAGGTCTTGATTCGCTTGACGCTGCTG,–,6.83
GCCTAGCACCAAAAGAGGAAGTGGCATATGTGCTAGGTCTTGATTCGCTTGACGCTGCTG,–,8.01
GCCTAGCACCAAAGAAGGAAGTGAAACTGGTGCTAGGTCTTGATTCGCTTGACGCTGCTG,–,4.74
GCCTAGCACTGAGAGAGGAAGTAACTTAAGTGCTAGGTCTTGATTCGCTTGACGCTGCTG,5.44,–

Sequence,binding signal (PU.1 (IVT) [1]) [z-score],binding signal (PU.1 (IVT) [2]) [z-score]
GCCTAGCACCTGCCAGGGAAGTGAAATCAGTGCTAGGTCTTGATTCGCTTGACGCTGCTG,–,1.1
GCCTAGCACGAGAAGAGGAAGTGAGATCTGTGCTAGGTCTTGATTCGCTTGACGCTGCTG,–,6.45
GCCTAGCACAAAAAGAGGAAGAGGGGACAGTGCTAGGTCTTGATTCGCTTGACGCTGCTG,–,5.23
GCCTAGCACAAAAAAGGGAAGTGACATACGTGCTAGGTCTTGATTCGCTTGACGCTGCTG,–,7.76
GCCTAGCACAAAAAAGGGAAGTGCCATAAGTGCTAGGTCTTGATTCGCTTGACGCTGCTG,–,7.55
GCCTAGCACAAAGTGGGGAAGTGACAAAAGTGCTAGGTCTTGATTCGCTTGACGCTGCTG,3.36,–
GCCTAGCACAAAAAGGGGAAGTGACATAAGTGCTAGGTCTTGATTCGCTTGACGCTGCTG,–,8.47
GCCTAGCACAAAAAAGGGAAGTGATTTAAGTGCTAGGTCTTGATTCGCTTGACGCTGCTG,–,8.59
GCCTAGCACAAAAAAGGGAAGTGAAAATAGTGCTAGGTCTTGATTCGCTTGACGCTGCTG,–,7.69
GCCTAGCACGAAAAGAGGAACCGTATGGTGTGCTAGGTCTTGATTCGCTTGACGCTGCTG,–,5.79
GCCTAGCACTAAAAGAGGAAGTAGCCAAAGTGCTAGGTCTTGATTCGCTTGACGCTGCTG,–,8.23
GCCTAGCACTAAAAGAGGAAGAGGAAGAAGTGCTAGGTCTTGATTCGCTTGACGCTGCTG,5.75,–
GCCTAGCACTAAAAGAGGAAGTGCAACCAGTGCTAGGTCTTGATTCGCTTGACGCTGCTG,–,8.29
GCCTAGCACTAAAAGAGGAAGTGCATTCAGTGCTAGGTCTTGATTCGCTTGACGCTGCTG,–,8.5
GCCTAGCACTAAAAGAGGAAGTAGGAATAGTGCTAGGTCTTGATTCGCTTGACGCTGCTG,–,8.36
GCCTAGCACTAAAAGAGGAAGTGACCTCAGTGCTAGGTCTTGATTCGCTTGACGCTGCTG,–,7.82
GCCTAGCACAGCAGGAGGAAGTGGGTGGAGTGCTAGGTCTTGATTCGCTTGACGCTGCTG,3.97,–
GCCTAGCACAAAAAAAGGAAATGAAATTAGTGCTAGGTCTTGATTCGCTTGACGCTGCTG,–,3.65
GCCTAGCACCAAAAGAGGAAGAGTCTGACGTGCTAGGTCTTGATTCGCTTGACGCTGCTG,–,4.26
GCCTAGCACACAAAAAGGAACTGTTCCCCGTGCTAGGTCTTGATTCGCTTGACGCTGCTG,–,2.27
